From PubChem BioAssay AID588342 (National Center for Advancing Translational Sciences (NCATS), 2011)
Hit rate of the full screen: of about 360,000 compounds, about 25,000 (6.9%) were called active. A call without a number means that no potency is given here. Another 9% or so got no clear call; they are omitted. Calls come from the whole dose curve; as a rule, active = well fitted inhibition curve with a large enough effect; inconclusive = small, poorly fitted or top-dose-only effect; inactive = flat fitted curve, though single readings scatter. Many of the other results were omitted from the sample, so actives are more common in it than they were.
Note: nearly all actives have a fitted effect of over 55% in size.
Potency is the fitted concentration of half-maximal effect.

These compounds were tested against Luciferin 4-monooxygenase (Photinus pyralis) (UniProt P08659) (assay: qHTS profiling assay for firefly luciferase inhibitor/activator using purifed enzyme and Km concentrations of substrates (counterscreen for miR-21 project)). Conditions: purified FLuc, luminescence inhibition; series mostly up to 57.5 µM.
Chain of Luciferin 4-monooxygenase (Photinus pyralis) (P08659 whole entry, looked up): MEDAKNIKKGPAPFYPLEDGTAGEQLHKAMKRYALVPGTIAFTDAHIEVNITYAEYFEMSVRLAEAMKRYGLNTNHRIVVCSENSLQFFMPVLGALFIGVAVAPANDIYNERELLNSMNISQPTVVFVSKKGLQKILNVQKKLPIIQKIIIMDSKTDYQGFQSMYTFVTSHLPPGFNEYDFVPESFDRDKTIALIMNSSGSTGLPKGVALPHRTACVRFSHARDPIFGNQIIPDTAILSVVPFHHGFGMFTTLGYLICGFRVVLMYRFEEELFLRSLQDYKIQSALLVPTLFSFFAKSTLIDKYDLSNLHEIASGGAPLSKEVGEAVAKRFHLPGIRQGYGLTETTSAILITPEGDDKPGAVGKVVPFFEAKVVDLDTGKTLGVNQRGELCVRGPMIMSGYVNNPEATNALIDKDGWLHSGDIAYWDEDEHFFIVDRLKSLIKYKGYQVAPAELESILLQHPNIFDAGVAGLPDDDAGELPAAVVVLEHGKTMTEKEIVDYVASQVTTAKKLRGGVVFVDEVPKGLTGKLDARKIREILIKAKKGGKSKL
In short: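 Purified P. pyralis luciferase (10nM final) with 10uM D-luciferin and 10uM ATP (Km levels) in 50mM Tris acetate pH 7.5, 10mM Mg acetate, 0.01% Tween-20, 0.05% BSA; qHTS 6-point titration, ~60 µM downward; luminescence read.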
For O=C(c1cccs1)N1CCN(C(=O)N2CCOCC2)CC1, the Potency was “inactive”.
CCOC(=O)c1ccc(NC(=O)CC2C(=O)N(c3cccc(OC)c3)C(=O)N2C2CCCCC2)cc1 (stereo not given) was tested, and the Potency was “inactive”.
For COC(=O)c1scc(-c2ccccc2)c1S(=O)(=O)Nc1ccccc1, the Potency was “inactive”.
In the case of COc1cccc(-c2cc(C(=O)N3CCN(c4ccccc4OC)CC3)no2)c1, the Potency is reported as “inactive”.
O=C1CSC2(C(=O)N(Cc3ccccc3)c3ccccc32)N1c1cccc(F)c1 (stereo not given) was tested, and the Potency was “inactive”.
For CCOc1ccc(CNC(=O)c2ccc3c(c2)nnn3C2CCCC2)cc1, the Potency was “inactive”.
In the case of COc1cccc(C(=O)OCC(=O)c2[nH]c(C)c(C(C)=O)c2C)c1, the Potency is reported as “inactive”.
With Cc1ccc(NC(=O)COc2ccc(/C=N\NC(=O)c3cccnc3)cc2)cc1C the Potency was “inactive”.
With CCOC(=O)C1CCN(c2ncnc3c2c(-c2ccccc2)cn3-c2cccc(C)c2)CC1 the Potency was “inactive”.
In the case of COC(=O)C(NC(C)=O)(Nc1nc2c(s1)CCCC2)C(F)(F)F (stereo not given), the Potency is reported as “inactive”.
With COc1ccc(C=C(C#N)C#N)c(CSc2ccccn2)c1 the Potency was “inactive”.
COc1ccc(C)cc1Nc1nc(C)nc2c1oc1ccccc12 was tested, and the Potency was “inactive”.
O=C(Nc1ccccn1)C1CCN(S(=O)(=O)c2ccc3c(c2)OCCO3)CC1 was tested, and the Potency was 19 µM (active).
CCOc1ccc(-c2nc(C)sc2CC(=O)O)cc1 was tested, and the Potency was “inactive”.
For CC(NC(=O)c1cc2c(=O)n3ccccc3nc2n(C(C)C)c1=N)c1ccccc1 (stereo not given), the Potency was “inactive”.
In the case of CCN1CCN(CCCNC(=O)c2ccc3c(c2)sc2nc(-c4ccc(OC)cc4)cn23)CC1, the Potency is reported as “inactive”.
COc1cc(C(C)=O)ccc1OC(C)C(=O)Nc1ccc(S(=O)(=O)N2CCCC2)cc1 (stereo not given) was tested, and the Potency was “inactive”.
For Cc1cccc2c1N(CCOc1ccccc1)C(=O)C2=O, the Potency was “inactive”.
With O=C(CSc1ncn[nH]1)NCc1ccc2c(c1)OCO2 the Potency was “inactive”.
For N#Cc1c(N)nc2c3c(sc(=N)c2c1N)NC(=O)CC3c1ccccc1Cl (stereo not given), the Potency was “inactive”.
With COc1ccc(CCNC(=O)C(=O)NCC(c2ccco2)S(=O)(=O)c2cccs2)cc1OC (stereo not given) the Potency was “inactive”.
O=C(CSc1nc(-c2ccccc2)cs1)Nc1cccc([N+](=O)[O-])c1 was tested, and the Potency was 10.7 µM (active).
O=C(Nc1sc2c(c1-c1nc3ccccc3[nH]1)CCCC2)C1CC1 was tested, and the Potency was “inactive”.
Cc1ccc(N2CC(C(=O)Nc3ccc(N(C)C)cc3)CC2=O)cc1Cl (stereo not given) was tested, and the Potency was “inactive”.
In the case of O=C(O)c1ccc(NS(=O)(=O)c2ccc3c(c2)C(=O)c2cc(S(=O)(=O)Nc4ccc(C(=O)O)cc4)ccc2-3)cc1, the Potency is reported as 23.9 µM (active).
For COc1ccccc1-c1nnc(NC(=O)c2ccc3ncsc3c2)o1, the Potency was 13.5 µM (active).
For CCc1cccc(-n2nnc(-c3nsc(NC(=O)c4ccc(C)cc4)n3)c2C)c1, the Potency was “inactive”.
CCCc1cc(=S)n2c([nH]c3ccccc32)c1C#N was tested, and the Potency was 19 µM (active).
CCOC(=O)c1c(-c2ccc(-c3ccccc3)cc2)csc1NC(=O)CCC(=O)O was tested, and the Potency was “inactive”.
With CC(NCCc1ccc(S(N)(=O)=O)cc1)C(=O)NCc1ccccc1 (stereo not given) the Potency was “inactive”.
For Cc1ccc2cccc(NC(=O)c3ccc(OC(C)C)cc3)c2n1, the Potency was “inactive”.
In the case of Cc1ccc(-c2csc(-c3c[nH]c4ccccc34)n2)cc1, the Potency is reported as 12 µM (active).
For CCc1nnc(NC(=O)c2cc(S(=O)(=O)N3CCCCC3)ccc2C)s1, the Potency was “inactive”.
CN(CC(=O)NCC(c1ccccc1)N1CCCC1)S(=O)(=O)c1ccc(Cl)cc1 (stereo not given) was tested, and the Potency was “inactive”.
COc1ccc(CNC(=O)Cn2nnc(-c3ccccc3F)n2)cc1 was tested, and the Potency was “inactive”.
With CC1(C)O[C@@H]2[C@H](O1)[C@@H](COS(=O)(=O)O)O[C@H]2n1ccc(=O)[nH]c1=O the Potency was “inactive”.
For CCCc1nc2ccccc2c(C(=O)OCC(=O)c2ccc3c(c2)NC(=O)CO3)c1CC, the Potency was “inactive”.
For CCOC(=O)c1cnc(Nc2nc3ccccc3o2)nc1CSC(=S)N1CCCCC1, the Potency was 9.53 µM (active).
For Cc1nn(C)cc1/C=C1\CCC/C(=C\c2cn(C)nc2C)C1=O, the Potency was 26.9 µM (active).
With CCOc1ccc(C(=O)Nc2c3c(nn2-c2ccccc2)CS(=O)(=O)C3)cc1 the Potency was “inactive”.
CN1C(=O)c2[nH]nc(-c3ccc(F)cc3)c2C1c1ccccn1 (stereo not given) was tested, and the Potency was “inactive”.
In the case of Cc1cccc(Cn2c(CN3CCC(C(=O)NCc4ccccc4Cl)CC3)cc3ccccc32)c1, the Potency is reported as “inactive”.
With Cc1cc(C)c2nc(NC(=O)C3CCCO3)sc2c1 (stereo not given) the Potency was 3.79 µM (active).
With COc1ccccc1C(=O)Nn1cnnc1 the Potency was “inactive”.
For Nc1c(C(=O)c2cccs2)sc2nsc(SCCN3CCCCC3)c12, the Potency was 5.36 µM (active).
For Cc1ccc(C)c(Oc2c(C(F)(F)F)oc3c(CN4CCN(C)CC4)c(O)ccc3c2=O)c1, the Potency was “inactive”.
For CCOc1cccc(C(=O)Nc2cnn(Cc3ccccc3)c2)c1, the Potency was “inactive”.
For CCCCN(C)CCCNC(=O)CN1N=C(c2ccc(OC)cc2)CCC1=O, the Potency was “inactive”.
Cc1ccc(Oc2c(C(F)(F)F)oc3c(CN4CCCCC4)c(O)ccc3c2=O)cc1 was tested, and the Potency was “inactive”.
In the case of O=c1c(=O)n(Cc2c(F)cccc2Cl)ccn1Cc1ccccc1, the Potency is reported as “inactive”.
For COc1ccc(Cl)cc1NC(=O)CSc1nc2ccccc2c2nc(-c3ccccc3)nn12, the Potency was “inactive”.
COc1cccc(C(c2c(O)cc(C)n(Cc3ccco3)c2=O)N2CCN(c3ccccc3)CC2)c1 (stereo not given) was tested, and the Potency was “inactive”.
For CC(C)C(=O)Nc1ccc2oc(=O)ccc2c1, the Potency was “inactive”.
Cc1cccc(C2=N/C(=C/c3cccs3)C(=O)O2)c1 was tested, and the Potency was 2.69 µM (active).
For CCN(CC)c1ccc(NC(=O)CN2CCN(CC(=O)Nc3ccc(Cl)cc3)CC2)cc1, the Potency was “inactive”.
In the case of Cc1ccc(NC(=O)CN2C(=O)CC(C)Sc3ccccc32)c(C)c1 (stereo not given), the Potency is reported as “inactive”.
In the case of Cc1nc(Cl)c(C#N)c2c1CCCC2, the Potency is reported as “inactive”.
For Cc1cccc(-n2c(C)cc(/C=N\NC(=O)c3cccs3)c2C)c1, the Potency was 1.2 µM (active).
With CCOC(=O)c1c(NC(=O)CSc2cn(CCNC(=O)c3cccc(C(F)(F)F)c3)c3ccccc23)sc2c1CCC2 the Potency was “inactive”.
Cn1c(SCC(=O)Nc2ccc(Br)cc2F)nnc1-c1ccco1 was tested, and the Potency was “inactive”.
With COc1cc2ccccc2cc1C(=O)Nc1ccc(NC(=O)c2cccs2)cc1 the Potency was “inactive”.
Cn1cccc1/C=N/NC(=O)c1ccc(OC(F)(F)C(F)F)cc1 was tested, and the Potency was 12 µM (active).
With Cc1cc(Nc2ccc(Cl)cc2)nc(N2CCOCC2)n1 the Potency was “inactive”.
Cn1c(CC(=O)Nc2ccccc2)nnc1SCC(=O)c1ccccc1 was tested, and the Potency was “inactive”.
For O=C1/C(=C/c2ccc(F)cc2)SC(=S)N1CCCC(=O)N1CCCCC1CCO (stereo not given), the Potency was “inactive”.
